The results in this text go back to PubChem BioAssay AID493131 (Broad Institute, 2011).

Structures are written as SMILES. About 3,300 (0.97%) of roughly 340,000 compounds were called active. Shown is part of a subset that was picked to be rich in actives. A number with no mark means an inactive call.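 The calls were made as follows: active = mean activation above about 17%, with every replicate also reaching it (limit read from the data, passing the limit was not always enough); inconclusive = only one of the two conditions met; inactive = the rest.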

The target of the experiment is Protein FosB (Mus musculus) (UniProt P13346). The experiment in a line: activators of delta FosB homodimer, primary screen, biochemical, fluorescence polarization, TAMRA-CDK5 oligo, single point (AID 493131).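 Also: fluorescence polarization rise as delta FosB binds a TAMRA Cdk5 AP-1 oligo.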 The conditions noted are these: purified delta FosB, at 25 µM, hits give high values, percent of positive-control signal above neutral wells.
Sequence of Protein FosB (Mus musculus) (P13346 whole entry, looked up): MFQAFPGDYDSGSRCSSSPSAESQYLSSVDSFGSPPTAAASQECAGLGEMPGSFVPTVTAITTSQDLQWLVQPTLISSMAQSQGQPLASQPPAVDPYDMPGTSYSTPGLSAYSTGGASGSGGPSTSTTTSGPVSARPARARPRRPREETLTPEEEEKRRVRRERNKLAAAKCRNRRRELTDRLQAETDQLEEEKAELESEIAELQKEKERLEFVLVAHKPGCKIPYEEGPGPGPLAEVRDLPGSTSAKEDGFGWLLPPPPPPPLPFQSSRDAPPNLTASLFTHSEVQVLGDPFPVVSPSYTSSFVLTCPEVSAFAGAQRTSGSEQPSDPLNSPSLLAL
Regarding `CCC(=O)Nc1ccc2nc(C)n(Cc3ccccc3Cl)c(=O)c2c1`, the activation was -9.12%.

As for `Cc1cccc2c1-c1sc(C(=O)NCCCN3CCc4ccccc4C3)cc1CO2`, the activation was 22.8% (active). Next, `C/C(=C\C(=O)c1cccnc1)Nc1ccc(C)c(C)c1`: -1.12%. To `C/C(CC(=O)Nc1cccc(C(F)(F)F)c1)=N\NC(=O)C(=O)NCC(C)C` belongs -12.7%. To `COc1cc(C)ccc1OCC(=O)OCC(=O)c1ccc[nH]1` belongs 6.43%; to `COc1ccc(NC(=O)Cn2nnc(C(=O)NCCc3ccc(OC)c(OC)c3)c2N)cc1`, -1.69%. Consider `O=C(NN=CC=Cc1ccccc1)C(O)C(O)C(=O)NN=CC=Cc1ccccc1` (configuration not stated), for which the activation was 2.15%. Consider `CCCCNC(=O)C(C)N(CCN(C)C)C(=O)CCCCCN1C(=O)NC(c2ccc(Cl)cc2)C(C(=O)OCc2ccccc2)=C1C` (configuration not stated), for which the activation is 18.2% (active). Take `COc1ccc(C(=O)C2CCCN(S(=O)(=O)c3cccc(C)c3)C2)c(C)c1` (configuration not stated): the activation is -8.61%. Next, `Cc1ccc2nc(-c3ccccn3)cc(C(=O)Nc3ccc4c(c3)OCO4)c2c1`: 36.9% (active). To `COc1cccc(CNC(=O)Cc2csc(Nc3nc(=S)[nH]c4ccccc34)n2)c1` belongs 12.2%; to `CCOc1ccc(-n2c(SCC(=O)OC)nc3sc4c(c3c2=O)CCN(C)C4)cc1`, -0.804%; to `COC(=O)CN1C(=O)N/C(=C/c2ccc(OC)c(C)c2OC)C1=O`, -0.812%. Next, `CCOc1ccc2c(=O)c(-c3ccc4c(c3)OCCCO4)c(C)oc2c1`: 5.27%; `CCn1nc(C)c(NC(=O)/C=C/c2ccc(OC)c(COc3ccc(Br)cc3)c2)c1C`: 13.3%; `Cc1ccc(S(=O)(=O)NCc2ccc(C(=O)NC3CCC(C)CC3)cc2)cc1` (configuration not stated): 1.88%.

Turning to `CCCOc1ccc(C(=O)CCC(=O)OC(C)C(=O)Nc2ccc(NC(C)=O)cc2)cc1` (configuration not stated), the activation is 11.5%. As for `COc1ccc(-c2cc3n(n2)CCc2nc4ccccc4n2-3)cc1`, the activation was 18.1% (active).

Take `O=C(Cc1csc(Nc2nc(=S)[nH]c3ccccc23)n1)NCCCN1CCN(c2cccc(Cl)c2)CC1`: the activation was 34.1% (active). Regarding `O=C(CN(C(=O)CCC(=O)Nc1nccs1)c1ccc(F)cc1)NCc1ccc2c(c1)OCO2`, the activation was 6.39%.

Regarding `COc1ccc(OC)c(-n2c(=S)[nH]c3cc(C(=O)N4CCCCC4)ccc3c2=O)c1`, the activation is 0.446%. To `CC(=O)Nc1ccc(S(=O)(=O)N2CCSCC2)cc1` belongs -10.4%. Next, `CCOC(=O)CNC(=O)CSc1nnc(-c2cccc(OC)c2)n1CC`: -2.27%. Next, `O=C(O)c1ccccc1C(=O)NC1=NN(c2ccccc2)CC1`: -3.52%; `O=C(Nc1ccc2ccccc2c1)/C(=C/c1cccc(Br)c1)NC(=O)c1ccco1`: 23% (active).

In the case of `CN(C)CCN(C(=O)C1=COCCO1)c1nc2ccc(Cl)cc2s1`, the activation is -10.2%. To `COc1ccc(OCC(O)CN(C)C(=O)C(C)Oc2ccccc2)cc1` (configuration not stated) belongs 4.24%; to `O=C(Nc1ccc(Br)cc1)c1cc(S(=O)(=O)Nc2ccccn2)ccc1Cl`, 40.2% (active). Turning to `COc1cc(C2C(C(=O)Nc3ccccc3OC)=C(C)Nc3ncnn32)ccc1O` (configuration not stated), the activation is -9.43%.

On to `COc1cccc2c1C(=O)c1c(O)c3c(c(O)c1C2=O)CC(O)(C(C)=NNC(=O)c1ccc(Cl)c(Cl)c1)CC3OC1CC(N)C(O)C(C)O1` (configuration not stated), for which the activation was -409%. To `C#CCOCCOCCOCCNc1nc(N2CCN(C(=O)[C@H](CCCCN)n3cc(CCC(=O)O)nn3)CC2)nc(N2CCN(C(=O)[C@H](CCCCN)n3cc(CC(C)O)nn3)CC2)n1` (some centres not stated) belongs 2.6%; to `Cc1ccc(C)c(NC(=O)C(c2ccccc2)N2CCN(CC(=O)NC3CC3)CC2)c1` (configuration not stated), -10.9%. Consider `O=c1c2ccccc2oc2nc3n(c(=O)c12)CCCS3`, for which the activation was -28.8%. Consider `N#Cc1ccccc1S(=O)(=O)N1CCN(C(=O)c2cc(-c3ccccc3)nn2-c2ccccc2)CC1`, for which the activation was 1.25%.

For the compound `O=C(NCCCn1ccnc1)C1CCCN(S(=O)(=O)c2cc(Cl)ccc2Cl)C1` (configuration not stated), the activation was -4.73%. Next, `NC(=O)Nc1ccc(C(=O)OCC(=O)NC2CCCc3ccccc32)cc1` (configuration not stated): 0.99%. As for `CCN1CCN(c2cc3nc(C)n(Cc4ccccc4)c(=O)c3cc2NC(=O)c2ccccc2F)CC1`, the activation was 27.5% (active). To `CCn1cc(C(=O)OCC(=O)Nc2cccc(C)c2)c(=O)c2ccc(C)nc21` belongs -9.83%; to `CC1=C(C(=O)OCc2ccccc2)C(c2ccc(C(F)(F)F)cc2)NC(=O)N1CCCCCC(=O)O` (configuration not stated), -6.43%. To `NC(=O)NC(=O)CSc1nc2cc([N+](=O)[O-])ccc2n1-c1cccc(C(F)(F)F)c1` belongs 20.9% (active); to `CC(C)c1cc(C(=O)O)on1`, 5.07%. With `CCCCOc1ccc(NC(=O)CSCC(=O)OCC)cc1`, the activation is -6.39%. Next, `COc1ccc(S(=O)(=O)N(C)CC(=O)Nc2ccc3c(c2)OCCO3)cc1OC`: -3.7%. Turning to `O=C(NCC1CCCCC1)NCC1CCCCC1`, the activation is -3.89%. Turning to `COc1ccc(C(=O)Nc2ccnn2C2CCN(Cc3ccncc3)CC2)cc1`, the activation was -4.76%. Next, `CC(=O)Nc1ccc(S(=O)(=O)N(C)c2nc3ccccc3nc2Cl)cc1`: -7.23%. Next, `O=C(NN=Cc1ccccc1)c1ccccc1`: -3.35%; `COc1ccc2c(c1)c(=Cc1ccc(N(C)C)cc1)c1cc(-c3ccccc3)[n+](C)n12`: 126% (active); `COc1cc(C(=O)NC2CCN(Cc3ccccc3)CC2)cc(Cl)c1OC(C)C`: -2.75%.

On to `CCSc1ccccc1C(=O)Nc1ccc2c(c1)OCO2`, for which the activation is 0.935%. Next, `CCN(C(=O)COC(=O)c1ccc(COc2ccc3c(C)cc(=O)oc3c2)cc1)C1CCS(=O)(=O)C1` (configuration not stated): 2.03%; `O=C(Cn1nnc(-c2ccccc2)n1)NCc1ccc2c(c1)OCO2`: 22.6% (active); `Cc1nn(C)cc1CNC(=O)Nc1ccc(Cl)cc1`: -6.86%.

As for `COC(=O)c1cc(OC)c(OC)cc1NC(=O)CSc1ccc(C)cc1`, the activation is -0.589%. `Cc1ccc(C)c(S(=O)(=O)N(C)c2ccc(OC(=O)C3CCN(C(=O)c4ccc(F)cc4)CC3)cc2)c1`: the activation is -7.71%. To `CN(C(=O)COC(=O)c1ccc(Br)o1)c1c(N)n(Cc2ccccc2)c(=O)[nH]c1=O` belongs 5.25%; to `O=C(COc1ccccc1)Nc1nonc1NC(=O)COc1ccccc1`, 1.39%.
